Experimental data published in PubChem BioAssay.
Results filed as inconclusive are left out. Calls of active or inactive are those of the source.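 Rule for the calls, unless noted: active = cell viability at or below a set limit in both duplicate runs, the limit being the all-compound median minus 4 SD (cut at about 23% in these data, passing the limit was not always enough); inconclusive = no clear call, values can overlap the other calls; inactive = the rest.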

Legend:
[1] = Her2 expression decrease, cell viability multiplex – SKBR3 breast tumor cells, AlphaScreen, ATP viability, primary screen (AID 461;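 active = Her2 level under about 52% in both replicate screens, with viability over 70% of control, limit read from the data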;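 for Her2 level: lower value means less Her2 protein in the cells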;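 for viability: percent of carrier control wells set as 100% viability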); details: SKBR3 Her2 protein level, 18-24 h, measured here: SKBR3 viability, ATP luminescence, at 10 µM
[2] = biological target: Receptor tyrosine-protein kinase erbB-2 (Homo sapiens) (UniProt P04626); test: as above; details: 18-24 h, at 10 µM, stronger effect = lower value
[3] = reduced viability of SK-BR-3 breast cancer cells – cell-based, 24 h, human, pilot screen (AID 572;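 active = viability at or below 10% of carrier control in both of two separate runs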;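 note: compound exposure lasted between 18 and 24 h rather than exactly 24 h; 100% = carrier-treated control wells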); details: SK-BR-3 viability, CellTiter-Glo luminescence, at 10 µM, stronger effect = lower value
[4] = HUVEC growth inhibition – cell-based, human, primary screen (AID 575;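 active = viability at or below 30% in both replicate assays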;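 note: 100% = median of untreated cell wells with 0.1% DMSO on each plate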); details: HUVEC proliferation, CellTiter-Glo luminescence, 72 h; at 10 µM; stronger effect = lower value
[5] = H69AR cell proliferation blockers – human, duplicate replicates, primary screen (AID 580;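 active = viability at or under a set limit in both replicates, limit being median viability minus 3 SD, cut at about 48% in these data, passing the limit was not always enough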;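 note: 100% = mean luminescence of untreated wells and 0% = no signal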); details: H69AR lung tumor cells viability, ATP luminescence, 72 h; at 10 µM; stronger effect = lower value
[6] = MRP1 drug-resistance reversers in H69AR cells – cell-based, doxorubicin co-treatment, pilot screen (AID 601;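 active = viability loss from added drug above about 55%, and viability with drug at most 40%, in both replicates, limit read from the data, passing the limit was not always enough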); details: CellTiter-Glo, 72 h, at 10 µM; for differential viability (reversal): stronger effect = higher value
[7] = yeast transport mutant growth inhibition pilot in 384-well plates, post-Golgi transport modulator project (AID 636; in the data active = inhibition above about 31%); details: absorbance 615 nm, about 18 h, stronger effect = higher value
[8] = growth suppression of yeast trafficking mutant, preliminary HTS, modulators of trafficking downstream of Golgi apparatus project, 1536-format plate, OD 615 nm (AID 637; in the data active = inhibition above about 30%); details: yeast transport mutant growth, absorbance 615 nm, 18 h; stronger effect = higher value
[9] = S. cerevisiae growth inhibition in permissive medium (OD615), pilot counter-assay for S. cerevisiae lifespan shortening project, permissive growth control (AID 705;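 active = growth inhibition above 25% in both replicates, a cutoff set 3 SD above the mean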); details: OD615, 24 h, at 10 µM, stronger effect = higher value
[10] = S. cerevisiae growth inhibition in restrictive medium, OD615, pilot screen, restrictive growth control, yeast lifespan reduction project (AID 706;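 active = growth inhibition above a set limit, 3 SD over mean compound inhibition, in both replicates, cut at about 43% in these data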;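 note: modified DeaD lifespan yeast strain shifted to restrictive glucose medium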); details: OD615, 48 h, at 10 µM, stronger effect = higher value
[11] = doxorubicin toxicity protection in MRP-1 cells – H69AR cells, CellTiter-Glo, duplicate, MRP-1 activator project, pilot screen (AID 807;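 active = viability increase at or above a cutoff of the median across tested compounds plus 3 SD, cut at about 8.5% in these data, passing the limit was not always enough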;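 note: compound pretreatment 18-22 h then 72 h combined with doxorubicin; 0% = doxorubicin alone and 100% = vehicle without doxorubicin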); details: H69AR viability with doxorubicin, CellTiter-Glo luminescence; at 10 µM; stronger effect = higher value
[12] = viability of HCT116 without oncogenic beta-catenin – human colon tumor cells, pilot screen (AID 823); details: HCT116 beta-catenin knockout viability, CellTiter-Glo, 60 h; at 10 µM; stronger effect = lower value;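 note: 0% = wells killed by 20 µM Hyamine and 100% = untreated DMSO cell wells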
[13] = RAM pathway blockade in budding yeast – dse1pr::URA3 reporter, 5-FOA selection, pilot screen (AID 869;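 active = inhibition over a set limit, the all-compound mean plus 3 SD, in both replicate runs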;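 note: 0% = DMSO wells with no growth and 100% = 10 µM 1-NA-PP1 with full growth; RAM network block rescues cells from 5-FOA so hits raise OD615 growth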); details: S. cerevisiae dse1pr::URA3 5-FOA growth, OD615, 2 d; at 10 µM; stronger effect = higher value; strain carries analog-sensitive mutant Cbk1 kinase
[14] = RAM signaling pathway blockade in yeast – S. cerevisiae, Pdr1DBD-CYC8 efflux-inhibited sensitized strain, primary screen (AID 1298;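 active = RAM network inhibition above 8.4% in each of two replicates, 3 SD over the compound average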;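 note: 0% = DMSO untreated cells without growth and 100% = 10 µM 1-NA-PP1 full growth; higher means more yeast growth rescued from 5-FOA killing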); details: S. cerevisiae cbk1-as DSE1-URA3 strain, 5-FOA growth OD615, 2 d; at 50 µM; stronger effect = higher value
[15] = viability of PTEN-null HCT116 cells – cell-based, HCT116 clonal line, CellTiter-Glo, pilot screen (AID 824;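 active = viability at or below 27.92% in each of two runs, the all-compound median minus 4 SD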;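 note: 0% = 20 µM Hyamine control and 100% = vehicle cell control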); details: HCT116 PTEN-deleted viability, 60 h, at 10 µM, stronger effect = lower value
[16] = H69AR cells + 2 uM doxorubicin, measured here: viability with 2 uM doxorubicin, stronger effect = lower value
[17] = H69AR cells, compound alone cytotoxicity

Sequence of Receptor tyrosine-protein kinase erbB-2 (Homo sapiens) (P04626 whole entry, looked up): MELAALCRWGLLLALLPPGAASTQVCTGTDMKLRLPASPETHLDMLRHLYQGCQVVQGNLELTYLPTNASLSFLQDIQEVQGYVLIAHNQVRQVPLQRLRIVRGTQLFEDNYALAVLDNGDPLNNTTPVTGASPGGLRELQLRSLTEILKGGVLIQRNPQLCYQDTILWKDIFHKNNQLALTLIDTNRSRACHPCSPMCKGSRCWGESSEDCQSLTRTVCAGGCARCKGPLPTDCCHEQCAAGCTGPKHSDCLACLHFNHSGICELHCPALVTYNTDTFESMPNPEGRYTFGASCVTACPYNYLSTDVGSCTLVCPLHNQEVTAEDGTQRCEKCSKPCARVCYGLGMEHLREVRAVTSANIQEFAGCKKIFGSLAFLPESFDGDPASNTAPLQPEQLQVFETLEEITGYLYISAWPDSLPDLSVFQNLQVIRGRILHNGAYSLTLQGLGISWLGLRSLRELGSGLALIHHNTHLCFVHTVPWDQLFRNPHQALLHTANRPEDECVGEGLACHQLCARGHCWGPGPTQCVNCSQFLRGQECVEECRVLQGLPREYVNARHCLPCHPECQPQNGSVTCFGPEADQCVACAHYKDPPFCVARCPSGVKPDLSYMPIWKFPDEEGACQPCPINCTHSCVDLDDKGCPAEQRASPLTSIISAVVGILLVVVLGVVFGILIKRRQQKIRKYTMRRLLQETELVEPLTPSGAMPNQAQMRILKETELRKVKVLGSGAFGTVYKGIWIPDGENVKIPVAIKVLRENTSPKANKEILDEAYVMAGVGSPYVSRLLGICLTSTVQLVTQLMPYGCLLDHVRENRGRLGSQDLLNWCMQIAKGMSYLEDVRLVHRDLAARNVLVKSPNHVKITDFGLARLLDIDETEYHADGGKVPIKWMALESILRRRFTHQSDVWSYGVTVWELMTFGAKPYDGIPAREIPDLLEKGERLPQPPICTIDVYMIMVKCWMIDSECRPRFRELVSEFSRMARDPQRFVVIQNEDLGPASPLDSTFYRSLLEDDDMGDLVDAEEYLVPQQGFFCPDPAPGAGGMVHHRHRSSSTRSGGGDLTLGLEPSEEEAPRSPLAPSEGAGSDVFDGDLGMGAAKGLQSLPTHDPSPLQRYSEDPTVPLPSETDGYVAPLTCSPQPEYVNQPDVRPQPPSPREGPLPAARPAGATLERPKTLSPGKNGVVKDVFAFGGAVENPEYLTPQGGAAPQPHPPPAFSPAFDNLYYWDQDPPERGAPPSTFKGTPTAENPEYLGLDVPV

Cc1[nH]nc2c1C(C1CC=CCC1)C(C#N)=C(N)O2 (stereo not given)
inactive: Her2 level [2] 80% | viability [3] 102% | viability [4] 63.5% | viability [5] 96% | differential viability (reversal) ([6]; H69AR cells + 2 uM doxorubicin) 0.85% | inhibition [7] 0.65% | inhibition [8] -9.17% | growth inhibition [9] 1.72% | growth inhibition [10] 1.64% | viability increase [11] -5.29% | inhibition [13] 3.08% | RAM network inhibition [14] -0.5%
96%: viability [6, 17]
95.1%: viability [6, 16]
active: viability [12] 17.6%
102%: viability [1]

CCOc1ccc(N(CC(=O)Nc2ccc(C)c(C)c2)S(=O)(=O)c2c(C)noc2C)cc1
68.2%: viability [6, 16]
101%: viability [1]
53.8%: viability [6, 17]
inactive: Her2 level [2] 75% | viability [3] 101% | viability [4] 68.8% | viability [5] 53.8% | differential viability (reversal) ([6]; H69AR cells + 2 uM doxorubicin) -14.4% | inhibition [7] -0.13% | inhibition [8] 3.67% | growth inhibition [9] 0.98% | growth inhibition [10] -5.67% | viability increase [11] -6.26% | viability [12] 27.4% | inhibition [13] 1.85% | RAM network inhibition [14] 6.75%

CCOC(=O)Cn1c(=O)c(-c2ccccc2N)nc2ccccc21
75.6%: viability [6, 17]
81.7%: viability [6, 16]
101%: viability [1]
inactive: Her2 level [2] 84.5% | viability [3] 101% | viability [4] 85.3% | viability [5] 75.6% | differential viability (reversal) ([6]; H69AR cells + 2 uM doxorubicin) -6.16% | inhibition [7] -5.6% | inhibition [8] -2% | growth inhibition [9] 2.3% | growth inhibition [10] 0.83% | viability increase [11] -1.72% | viability [12] 108% | viability [15] 98.8% | inhibition [13] 2.16% | RAM network inhibition [14] 3.47%

Cc1ccnc(SCCn2c(N3CCN(Cc4ccccc4)CC3)nc3c2c(=O)[nH]c(=O)n3C)n1
87.5%: viability [6, 17]
88.4%: viability [6, 16]
85%: viability [1]
inactive: Her2 level [2] 93.5% | viability [3] 85% | viability [4] 91.7% | viability [5] 87.5% | differential viability (reversal) ([6]; H69AR cells + 2 uM doxorubicin) -0.99% | inhibition [7] -3.6% | inhibition [8] -4.59% | growth inhibition [9] 3.26% | growth inhibition [10] 0.065% | viability increase [11] -1.27% | viability [12] 95.7% | viability [15] 99.3% | inhibition [13] 0.145% | RAM network inhibition [14] 2.81%

O=C(c1sc2ccccc2c1Cl)N(Cc1cccs1)C1CCS(=O)(=O)C1 (stereo not given)
81.8%: viability [6, 16]
inactive: Her2 level [2] 100% | viability [3] 100% | viability [4] 73.2% | viability [5] 85.5% | differential viability (reversal) ([6]; H69AR cells + 2 uM doxorubicin) 3.69% | inhibition [7] 1.07% | inhibition [8] 0.17% | growth inhibition [9] -7.52% | growth inhibition [10] -11.5% | viability increase [11] -4.05% | viability [12] 92.2% | viability [15] 86.5% | inhibition [13] 0.395% | RAM network inhibition [14] 7.16%
85.5%: viability [6, 17]
100%: viability [1]

CCCN1CC23C=CC(O2)C(C(=O)O)C3C1=O (stereo not given)
81.5%: viability [1]
99.7%: viability [6, 16]
98.1%: viability [6, 17]
inactive: Her2 level [2] 94% | viability [3] 81.5% | viability [4] 85.4% | viability [5] 98.1% | differential viability (reversal) ([6]; H69AR cells + 2 uM doxorubicin) -1.58% | inhibition [7] -3.87% | inhibition [8] 0.16% | growth inhibition [9] -2.17% | growth inhibition [10] 2.93% | viability increase [11] -0.49% | viability [12] 100% | viability [15] 101% | inhibition [13] 1.96% | RAM network inhibition [14] -1.04%

COc1ccccc1N1CCN(c2cc(=O)n(Cc3ccc(F)cc3)c(=O)[nH]2)CC1
50.1%: viability [6, 16]
12.1%: viability [6, 17]
99%: viability [1]
active: viability [5] 12.1%
inactive: Her2 level [2] 68.5% | viability [3] 99% | viability [4] 44.1% | differential viability (reversal) ([6]; H69AR cells + 2 uM doxorubicin) -38% | inhibition [7] 0% | inhibition [8] 9.17% | growth inhibition [9] -0.995% | growth inhibition [10] 0.535% | viability increase [11] -5.11% | viability [12] 33.6% | inhibition [13] 1.02% | RAM network inhibition [14] 2.69%

c1ccc(-c2nnc(CSc3nncs3)o2)cc1
106%: viability [6, 17]
104%: viability [1]
inactive: Her2 level [2] 86.5% | viability [3] 104% | viability [4] 88.4% | viability [5] 106% | differential viability (reversal) ([6]; H69AR cells + 2 uM doxorubicin) 13.6% | inhibition [7] -3.95% | inhibition [8] -4.67% | growth inhibition [9] -16% | growth inhibition [10] 8.37% | viability increase [11] -0.84% | viability [12] 106% | inhibition [13] 1.01% | RAM network inhibition [14] 5.21%
92.9%: viability [6, 16]

CCCSc1nc2c(cnn2-c2ccc(C)cc2)c(=O)[nH]1
active: viability [4] 7.04% | viability [5] 19.1%
22.6%: viability [6, 16]
19.1%: viability [6, 17]
93%: viability [1]
inactive: Her2 level [2] 99% | viability [3] 93% | differential viability (reversal) ([6]; H69AR cells + 2 uM doxorubicin) -3.51% | inhibition [7] -2% | inhibition [8] -2.62% | growth inhibition [9] -8.62% | growth inhibition [10] 6.35% | viability increase [11] -8.01% | viability [12] 40.5% | inhibition [13] 3.78% | RAM network inhibition [14] 4.52%

CCN1CCN(c2nc3c(c(=O)[nH]c(=O)n3C)n2CCSc2nc3ccccc3s2)CC1
88.6%: viability [6, 17]
97.1%: viability [6, 16]
95.5%: viability [1]
inactive: Her2 level [2] 95% | viability [3] 95.5% | viability [4] 115% | viability [5] 88.6% | differential viability (reversal) ([6]; H69AR cells + 2 uM doxorubicin) -8.44% | inhibition [7] -1.73% | inhibition [8] 4% | growth inhibition [9] 1.81% | growth inhibition [10] -6% | viability increase [11] -1.2% | viability [12] 96.9% | viability [15] 91.4% | inhibition [13] 0.9% | RAM network inhibition [14] -0.84%
